Data reported in PubChem BioAssay (Tox21).
Records with an inconclusive call do not appear. Where a call stands in place of a potency, no number is given. Activity calls are given as the source filed them. Calls follow the shape of the dose curve; as a rule, active = well fitted cell-killing curve with a large enough effect in the repeat runs; inconclusive = weak or mixed curves, or effect the other way; inactive = flat fitted curve, though single readings scatter.

Assay: qHTS RealTime-Glo MT Cell Viability Assay in HEK293 cells - 0 hour (AID 1224880); also: nearly all actives have a fitted effect of over 45% in size
Details: RealTime-Glo luminescence; series mostly up to 76.8 µM
From the text: U.S. Tox21 Program National Center for Advancing Translational Sciences [NCATS] NIH Chemical Genomics Center [NCGC] U.S. Environmental Protection Agency [EPA] National Institutes of Environmental Health Sciences [NIEHS] National Toxicology Program [NTP] U.S. Food and Drug Administration [FDA] Tox21 Assay Overview: Measure of cell viability is critical in the cell-base assay. Analysis of cell viability is necessary for the characterization of cell responses to cytotoxic drugs and environmental stress. A RealTime-Glo MT Cell Viability Assay to monitor cell viability in real time of continues cell culture during 40 hours of compound treatment was used to screen Tox21 10K library compounds in Hek293 cells. The RealTime-Glo MT Cell Viability Assay is a nonlytic, homogeneous, bioluminescent method to measure cell viability in real time using a simple, plate-based method. The assay involves adding NanoLuc luciferase and a cell-permeant prosubstrate to cells in culture. Viable cells reduce the proprietary prosubstrate to generate a substrate for NanoLuc luciferase. This substrate diffuses from cells into the surrounding culture medium, where it is rapidly used by the NanoLuc Enzyme to produce a luminescent signal. The signal correlates with the number of viable cells, making the assay well suited for cytotoxicity studies.
Tox21 Assay Protocol Summary: The mixture of Hek293 cell suspension and reagents were dispensed at 600cells/6 ul/well in 1536-well tissue culture treated black solid bottom plates using a Multidrop dispenser. After the assay plates were incubated at a 37 C/5% CO2 incubator for 5 hours, 23 nL of compounds dissolved in DMSO, positive and negative controls was transferred to the assay plate by a pintool work station. The plates were incubated at 37 C for 40 hours. The luminescence intensity were measured at 0h, 8h, 16h, 24h, 32h and 40h time points using ViewLux plate reader during compound treatment.
Potency is read from the fitted curve at half-maximal effect.

Row | Structure (SMILES) | Potency
1 | O=[N+]([O-])c1c(Cl)c(Cl)c(Cl)c(Cl)c1Cl | inactive
2 | C=CCc1ccc2c(c1)OCO2 | inactive
3 | O=S(=O)(Oc1ccc(Cl)cc1)c1ccc(Cl)cc1 | inactive
4 | ClC1C(Cl)C(Cl)C(Cl)C(Cl)C1Cl (stereo not given) | inactive
5 | CC(C)c1ccc(CO)cc1 | inactive
6 | c1ccc(N=Nc2ccccc2)cc1 | inactive
7 | C1=Cc2cccc3cccc1c23 | inactive
8 | CCOc1cc(C=O)ccc1O | inactive
9 | CCC(C)c1cc([N+](=O)[O-])cc([N+](=O)[O-])c1O (stereo not given) | inactive
10 | Nc1ccc(Cl)cc1N | inactive
11 | NC(=S)Nc1ccccc1 | inactive
12 | Cc1ccc(N)c(N)c1 | inactive
13 | O=P(Oc1ccccc1)(Oc1ccccc1)Oc1ccccc1 | inactive
14 | CC(C)Oc1cc(-n2nc(C(C)(C)C)oc2=O)c(Cl)cc1Cl | inactive
15 | C=CC(=O)OCCO | inactive
16 | O=C(CCl)c1ccccc1 | inactive
17 | Nc1cccnc1 | inactive
18 | C[C@]12CCC(=O)C(O)=C1CC[C@@H]1[C@@H]2CC[C@]2(C)C(=O)CC[C@@H]12 | inactive
19 | CC(C)(c1cc(Cl)c(O)c(Cl)c1)c1cc(Cl)c(O)c(Cl)c1 | inactive
20 | Oc1cc(Cl)c(Cl)cc1Cl | inactive

Row | Structure (SMILES) | Potency
21 | O=P(O)(O)CCCl | inactive
22 | Cc1ccc2c(c1N)C(=O)c1ccccc1C2=O | inactive
23 | O=C(O)C(F)(F)C(F)(F)C(F)(F)C(F)(F)C(F)(F)C(F)(F)C(F)(F)F | inactive
24 | CCCCCCOC(=O)c1ccccc1C(=O)OCCCCCC | inactive
25 | Brc1ccc(Oc2cc(Br)c(Br)cc2Br)c(Br)c1 | inactive
26 | NCc1cccnc1 | inactive
27 | O=C(Nc1ccc(Br)cc1)c1cc(Br)cc(Br)c1O | 24.5 µM (active)
28 | CC(C)(OOC(C)(C)c1ccccc1)c1ccccc1 | inactive
29 | CCCCN(CC)c1c([N+](=O)[O-])cc(C(F)(F)F)cc1[N+](=O)[O-] | inactive
30 | C[C@]12CCC(=O)C[C@@H]1CC[C@@H]1[C@@H]2CC[C@]2(C)[C@@H](O)CC[C@@H]12 | inactive
31 | OCC(O)CO | inactive
32 | Oc1c(Cl)c(Cl)c(Cl)c(Cl)c1Cl | inactive
33 | CC(O)CCO (stereo not given) | inactive
34 | CCOC(=O)C(C)OC(=O)c1cc(Oc2ccc(C(F)(F)F)cc2Cl)ccc1[N+](=O)[O-] (stereo not given) | inactive
35 | Nc1ccc(-c2ccccc2)cc1 | inactive
36 | CC(C)=CC1C(C(=O)OCc2coc(Cc3ccccc3)c2)C1(C)C (stereo not given) | inactive
37 | Oc1ccc(-c2ccccc2)cc1 | inactive
38 | CCOC(=S)S | inactive
39 | O=C(O)CC[N+](=O)[O-] | inactive
40 | Cc1cc(C)cc(C)c1 | inactive
